Source: paper PMC5540273 (PLoS ONE, 2017)

Key:
Conditions in all cases: concentration: 1 μM, replicates: in singlicate; n = 1
HIPK3 = system: HIPK3
HIPK4 = system: HIPK4
HPK1 = system: HPK1
HUNK = system: HUNK
ICK = system: ICK
IGF1R = system: IGF1R
IKK-alpha = system: T1, IKK-alpha
T1 construct: gene CHUK

IKK-beta = system: T2, IKK-beta
T2 construct: gene IKBKB

IKK-epsilon = system: T3, IKK-epsilon
T3 construct: gene IKBKE

INSRR = system: INSRR
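Also: KINOMEscan kinase panel screen.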

O=C1NC(=O)C(c2ccccc2)=C1Nc1cccc(O)c1 [SB-390534]
%Inh (HIPK3): 8% | %Inh (HIPK4): 2% | %Inh (HPK1): 9% | %Inh (HUNK): 29% | %Inh (ICK): 10% | %Inh (IGF1R): 0% | %Inh (IKK-alpha): 0% | %Inh (IKK-beta): 0% | %Inh (IKK-epsilon): 0% | %Inh (INSRR): 15%

Cc1nn2c(=O)cc(N3CCOCC3)nc2n1Cc1cccc(Cl)c1Cl [GSK2342769]
%Inh (HIPK3): 38% | %Inh (HIPK4): 0% | %Inh (HPK1): 32% | %Inh (HUNK): 0% | %Inh (ICK): 2% | %Inh (IGF1R): 5% | %Inh (IKK-alpha): 19% | %Inh (IKK-beta): 18% | %Inh (IKK-epsilon): 5% | %Inh (INSRR): 0%

Cc1nnc(-c2ccc(C)c(-c3ccc(C(=O)O)cc3)c2)o1 [GW608005]
%Inh (HIPK3): 7% | %Inh (HIPK4): 0% | %Inh (HPK1): 7% | %Inh (HUNK): 0% | %Inh (ICK): 0% | %Inh (IGF1R): 0% | %Inh (IKK-alpha): 30% | %Inh (IKK-beta): 25% | %Inh (IKK-epsilon): 1% | %Inh (INSRR): 10%

Nc1ncnc2c1ncn2-c1cccc(F)c1 [SKF-97560]
%Inh (HIPK3): 14% | %Inh (HIPK4): 6% | %Inh (HPK1): 23% | %Inh (HUNK): 10% | %Inh (ICK): 6% | %Inh (IGF1R): 1% | %Inh (IKK-alpha): 13% | %Inh (IKK-beta): 19% | %Inh (IKK-epsilon): 23% | %Inh (INSRR): 0%
